# According to PubChem BioAssay (EPA / NIEHS):
# Activity calls are given as the source filed them. The calls were made as follows: active = hit-call score of the fitted dose curve at least 0.9, where 1 is the maximum; inactive = score below 0.9.
# What was measured:
# Conditions in all cases: mRNA level, 48 h; actives raise or lower the signal
# [1] = read-out: Alpha-fetoprotein (AFP) gene, AFP (gene 174); test: LTEA_HepaRG_AFP: Life Technologies and Expression Analysis (LTEA) Assay for Alpha-fetoprotein (AFP) gene using HepaRG (AID 2283472)
# In short: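 HepaRG, single lot; 48 h post-plating -> serum-free induction medium; cpd 8-pt, 100 uM top, half-log, 0.5% DMSO, duplicate, 48 h. RNA -> qRT-PCR AFP, norm ACTB/GAPDH/POLR2A. Bidirectional fit vs DMSO.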
# BCL2L11 (gene 10018) = test: LTEA_HepaRG_BCL2L11: Life Technologies and Expression Analysis (LTEA) Assay for Bcl-2 (BCL2L11) gene using HepaRG (AID 2283473)
# In short: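 HepaRG, 48 h exposure, 8-pt half-log series from 100 uM in 0.5% DMSO, duplicates; qRT-PCR (Fluidigm TaqMan) for BCL2L11, housekeeping-normalized; bidirectional curve fit relative to DMSO baseline.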
# [2] = read-out: Apolipoprotein A-V (APOA5) gene, APOA5 (gene 116519); test: LTEA_HepaRG_APOA5: Life Technologies and Expression Analysis (LTEA) Assay for Apolipoprotein A-V (APOA5) gene using HepaRG (AID 2283474)
# In short: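 HepaRG, 48 h chemical exposure in serum-free induction medium, 8-pt half-log series (top 100 uM), 0.5% DMSO vehicle, duplicates. Readout: APOA5 mRNA by qRT-PCR, housekeeping-normalized; bidirectional fit vs DMSO baseline.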
# [3] = read-out: Apoptosis regulator Bcl-2 (Homo sapiens) (UniProt P10415); test: LTEA_HepaRG_BCL2: Life Technologies and Expression Analysis (LTEA) Assay for Bcl-2 gene using HepaRG (AID 2283475)
# In short: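 HepaRG, plated 48 h then switched to serum-free induction medium; dosed 48 h, 8 conc. (max 100 uM, half-log steps), duplicate, 0.5% DMSO. Lysis in RLT, RNA isolated, TaqMan qRT-PCR for BCL2; ACTB/GAPDH/POLR2A normalisation; bidirectional fit vs DMSO.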
# [4] = read-out: Bcl-2 (BID) gene, BID (gene 637); test: LTEA_HepaRG_BID: Life Technologies and Expression Analysis (LTEA) Assay for Bcl-2 (BID) gene using HepaRG (AID 2283476)
# In short: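 Transcript levels of BID, measured by qRT-PCR and normalized to three housekeeping genes, were fitted bidirectionally against DMSO controls. Cells were HepaRG, dosed 48 h at up to 100 uM.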
# Caspase-3 (Homo sapiens) = Caspase-3 (Homo sapiens) (UniProt P42574); test: LTEA_HepaRG_CASP3: Life Technologies and Expression Analysis (LTEA) Assay for cysteine-aspartic acid protease (CASP3) using HepaRG (AID 2283477)
# In short: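 HepaRG, 48 h exposure, 8 conc. (top 100 uM, half-log steps, duplicate), 0.5% DMSO vehicle; qRT-PCR of CASP3 transcript, housekeeping-normalised (ACTB/GAPDH/POLR2A); bidirectional curve fit vs DMSO baseline.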
# [5] = read-out: Cytochrome P450 (CYP24A1), CYP24A1 (gene 1591); test: LTEA_HepaRG_CYP24A1: Life Technologies and Expression Analysis (LTEA) Assay for Cytochrome P450 (CYP24A1) using HepaRG (AID 2283478)
# In short: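 qRT-PCR read-out: CYP24A1 transcript levels normalized to three housekeeping genes, bidirectional curve fits against 0.5% DMSO baseline. Human HepaRG cells treated 48 h with chemicals at eight concentrations from 100 uM in half-log steps.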
# [6] = read-out: Cytochrome P450 (CYP1A2), CYP1A2 (gene 1544); test: LTEA_HepaRG_CYP1A2: Life Technologies and Expression Analysis (LTEA) Assay for Cytochrome P450 (CYP1A2) using HepaRG (AID 2283479)
# In short: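 HepaRG, 48 h exposure, top 100 uM, half-log 8-pt, 0.5% DMSO vehicle, duplicates. Readout: TaqMan qRT-PCR of CYP1A2 mRNA, housekeeping-normalized (ACTB/GAPDH/POLR2A). Gain/loss fit relative to DMSO baseline.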
# [7] = read-out: cysteine-aspartic acid protease (CASP8), CASP8 (gene 841); test: LTEA_HepaRG_CASP8: Life Technologies and Expression Analysis (LTEA) Assay for cysteine-aspartic acid protease (CASP8) using HepaRG (AID 2283480)
# In short: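 HepaRG, 48 h exposure, duplicate wells; 8 conc, half-log from 100 uM, 0.5% DMSO. Serum-free induction medium. CASP8 mRNA by TaqMan qRT-PCR, norm. ACTB/GAPDH/POLR2A; gain/loss fitted vs DMSO.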
# [8] = read-out: Cytochrome P450 (CYP2B6), CYP2B6 (gene 1555); test: LTEA_HepaRG_CYP2B6: Life Technologies and Expression Analysis (LTEA) Assay for Cytochrome P450 (CYP2B6) using HepaRG (AID 2283481)
# In short: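 Read-out is CYP2B6 mRNA by TaqMan qRT-PCR, normalized to three housekeeping genes and fitted bidirectionally against 0.5% DMSO baseline. Human HepaRG cells received test chemicals for 48 h, top concentration 100 uM, half-log dilutions.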
# [9] = read-out: Cytochrome P450 2C19 (Homo sapiens) (UniProt P33261); test: LTEA_HepaRG_CYP2C19: Life Technologies and Expression Analysis (LTEA) Assay for CYP2C19 using HepaRG (AID 2283482)
# In short: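 HepaRG, 48 h chemical exposure, 8-pt half-log series from 100 uM in 0.5% DMSO, duplicates. Readout: CYP2C19 mRNA by TaqMan qRT-PCR, housekeeping-normalized. Bidirectional fit vs DMSO baseline; phenobarbital 1mM as induction control.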
# CYP2C8 (gene 1558) = test: LTEA_HepaRG_CYP2C8: Life Technologies and Expression Analysis (LTEA) Assay for CYP2C8 using HepaRG (AID 2283483)
# In short: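 CYP2C8 mRNA induction or loss, by qRT-PCR normalized to ACTB/GAPDH/POLR2A, is read in HepaRG cells after 48 h treatment. Concentrations run from 100 uM down in half-log dilutions, with 0.5% DMSO as vehicle and baseline.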
# CYP2C9 (gene 1559) = test: LTEA_HepaRG_CYP2C9: Life Technologies and Expression Analysis (LTEA) Assay for CYP2C9 using HepaRG (AID 2283484)
# In short: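 Cells plated 48 h, switched to serum-free induction medium, then treated in duplicate for 48 h at eight concentrations (max 100 uM, 0.5% DMSO). RNA then analysed by qRT-PCR for CYP2C9; curves fitted in both directions relative to DMSO.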
# CYP2E1 (gene 1571) = test: LTEA_HepaRG_CYP2E1: Life Technologies and Expression Analysis (LTEA) Assay for CYP2E1 using HepaRG (AID 2283485)
# In short: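 Human liver line HepaRG, plated 48 h, then serum-free induction medium + chemical x 48 h; 8-pt CRC from 100 uM, half-log, 0.5% DMSO, n=2. Readout: CYP2E1 mRNA qRT-PCR vs ACTB/GAPDH/POLR2A; bidirectional fit vs DMSO.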
# CYP4A11 (gene 1579) = test: LTEA_HepaRG_CYP4A11: Life Technologies and Expression Analysis (LTEA) Assay for CYP4A11 using HepaRG (AID 2283486)
# In short: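 CYP4A11 transcript levels were quantified by TaqMan qRT-PCR after HepaRG human liver cells were treated for 48 hours with test chemicals (top 100 uM, half-log dilutions, 0.5% DMSO). Gain or loss of signal was fitted relative to DMSO.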
# [10] = read-out: DNA damage-inducible transcript 3 (DDIT3), DDIT3 (gene 1649); test: LTEA_HepaRG_DDIT3: Life Technologies and Expression Analysis (LTEA) Assay for DNA damage-inducible transcript 3 (DDIT3) using HepaRG (AID 2283488)
# In short: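 HepaRG plated 48 h, switched to serum-free induction medium, dosed 48 h (100 uM top, half-log, 8 pts, 0.5% DMSO, n=2); RNA isolated; DDIT3 by qRT-PCR; bidirectional curve fit vs DMSO.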
# [11] = read-out: Early growth response protein 1 (EGR1) transcription factor, EGR1 (gene 1958); test: LTEA_HepaRG_EGR1: Life Technologies and Expression Analysis (LTEA) Assay for Early growth response protein 1 (EGR1) transcription factor using HepaRG (AID 2283490)
# In short: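 Read-out is EGR1 mRNA level by qRT-PCR, normalized to three housekeeping genes and analysed for gain or loss of signal against 0.5% DMSO. Source cells: human HepaRG, treated 48 h at up to 100 uM in half-log dilutions.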
# [12] = read-out: Pro-epidermal growth factor (Homo sapiens) (UniProt P01133); test: LTEA_HepaRG_EGF: Life Technologies and Expression Analysis (LTEA) Assay for Epidermal growth factor (EGF) using HepaRG (AID 2283489)
# In short: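 qRT-PCR readout of EGF transcript after 48 h chemical exposure of HepaRG cells; eight concentrations from 100 uM down in half-log steps, duplicate wells, 0.5% DMSO vehicle. Bidirectional curve fitting against DMSO baseline.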
# [13] = read-out: Cytochrome P450 3A4 (Homo sapiens) (UniProt P08684); test: LTEA_HepaRG_CYP3A4: Life Technologies and Expression Analysis (LTEA) Assay for CYP3A4 using HepaRG (AID 2283487)
# In short: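 Differentiated HepaRG cells in serum-free induction medium exposed in duplicate for 48 h to 8 half-log concentrations up to 100 uM in 0.5% DMSO. CYP3A4 mRNA measured by qRT-PCR normalized to ACTB, GAPDH and POLR2A; bidirectional fit versus DMSO.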
# Apoptosis regulator Bcl-2 (Homo sapiens), sequence (P10415 whole entry, looked up): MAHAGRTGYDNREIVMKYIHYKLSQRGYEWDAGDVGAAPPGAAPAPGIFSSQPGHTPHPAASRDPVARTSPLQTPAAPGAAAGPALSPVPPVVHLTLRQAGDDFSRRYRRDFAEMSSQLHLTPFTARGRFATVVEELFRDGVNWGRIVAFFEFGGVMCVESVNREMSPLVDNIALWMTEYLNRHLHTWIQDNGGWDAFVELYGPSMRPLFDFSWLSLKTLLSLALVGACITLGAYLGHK
# Caspase-3 (Homo sapiens), sequence (P42574 whole entry, looked up): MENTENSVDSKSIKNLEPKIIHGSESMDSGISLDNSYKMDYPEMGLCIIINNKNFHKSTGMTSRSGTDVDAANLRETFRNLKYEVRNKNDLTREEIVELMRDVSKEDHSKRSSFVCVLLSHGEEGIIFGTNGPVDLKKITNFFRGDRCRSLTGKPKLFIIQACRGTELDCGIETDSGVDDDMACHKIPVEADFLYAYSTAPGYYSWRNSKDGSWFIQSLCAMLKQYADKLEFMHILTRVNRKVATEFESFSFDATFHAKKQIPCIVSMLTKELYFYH
# Cytochrome P450 2C19 (Homo sapiens), sequence (P33261 whole entry, looked up): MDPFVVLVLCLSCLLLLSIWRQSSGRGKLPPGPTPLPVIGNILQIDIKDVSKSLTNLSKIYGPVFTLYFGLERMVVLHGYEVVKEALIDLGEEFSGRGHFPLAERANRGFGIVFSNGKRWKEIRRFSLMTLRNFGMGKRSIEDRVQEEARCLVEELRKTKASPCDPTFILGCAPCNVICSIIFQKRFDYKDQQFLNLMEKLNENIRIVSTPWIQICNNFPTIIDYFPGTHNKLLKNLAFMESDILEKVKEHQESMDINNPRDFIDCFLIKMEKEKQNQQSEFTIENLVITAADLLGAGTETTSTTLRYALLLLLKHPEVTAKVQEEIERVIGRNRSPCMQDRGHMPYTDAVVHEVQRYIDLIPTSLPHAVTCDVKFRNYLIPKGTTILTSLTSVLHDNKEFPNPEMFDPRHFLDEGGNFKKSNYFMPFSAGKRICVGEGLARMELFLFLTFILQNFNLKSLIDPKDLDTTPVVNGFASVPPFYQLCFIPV
# Cytochrome P450 3A4 (Homo sapiens), sequence (P08684 whole entry, looked up): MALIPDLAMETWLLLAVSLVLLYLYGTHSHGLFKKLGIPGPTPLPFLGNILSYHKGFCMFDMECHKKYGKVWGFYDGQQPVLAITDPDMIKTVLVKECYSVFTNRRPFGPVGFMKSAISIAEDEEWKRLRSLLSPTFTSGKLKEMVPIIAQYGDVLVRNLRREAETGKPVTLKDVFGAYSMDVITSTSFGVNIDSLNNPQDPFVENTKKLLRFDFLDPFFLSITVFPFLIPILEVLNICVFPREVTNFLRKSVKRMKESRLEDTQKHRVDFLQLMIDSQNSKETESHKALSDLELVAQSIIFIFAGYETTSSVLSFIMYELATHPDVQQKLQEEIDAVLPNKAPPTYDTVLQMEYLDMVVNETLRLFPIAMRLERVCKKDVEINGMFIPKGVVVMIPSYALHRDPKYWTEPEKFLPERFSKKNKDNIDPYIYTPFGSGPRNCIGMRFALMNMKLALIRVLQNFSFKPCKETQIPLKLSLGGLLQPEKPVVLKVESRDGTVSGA
smiles,measurement,setting,value
CN1C(=O)CC[C@H]1c1cccnc1,outcome,[1],inactive
same,outcome,BCL2L11 (gene 10018),inactive
same,outcome,[2],inactive
same,outcome,[3],inactive
same,outcome,[4],inactive
same,outcome,Caspase-3 (Homo sapiens),inactive
same,outcome,[5],inactive
same,AC50,[6],91.4 µM (active)
same,outcome,[7],inactive
same,outcome,[8],inactive
same,outcome,[9],inactive
same,outcome,CYP2C8 (gene 1558),inactive
same,outcome,CYP2C9 (gene 1559),inactive
same,outcome,CYP2E1 (gene 1571),inactive
same,outcome,CYP4A11 (gene 1579),inactive
same,outcome,[10],inactive
same,outcome,[11],inactive
c1ccc2n[nH]nc2c1,outcome,[1],inactive
same,outcome,BCL2L11 (gene 10018),inactive
same,outcome,[2],inactive
same,outcome,[3],inactive
same,outcome,[4],inactive
same,outcome,Caspase-3 (Homo sapiens),inactive
same,outcome,[5],inactive
same,outcome,[6],inactive
same,outcome,[7],inactive
same,outcome,[8],inactive
same,outcome,[9],inactive
same,outcome,CYP2C8 (gene 1558),inactive
same,outcome,CYP2C9 (gene 1559),inactive
same,outcome,CYP2E1 (gene 1571),inactive
same,outcome,CYP4A11 (gene 1579),inactive
same,outcome,[10],inactive
same,outcome,[11],inactive
CCCOC(=O)c1cc(O)c(O)c(O)c1,AC50,[1],15.2 µM (active)
same,outcome,BCL2L11 (gene 10018),inactive
same,outcome,[2],inactive
same,outcome,[3],inactive
same,outcome,[4],inactive
same,outcome,Caspase-3 (Homo sapiens),inactive
same,outcome,[5],inactive
same,outcome,[6],inactive
same,outcome,[7],inactive
same,AC50,[8],0.674 µM (active)
same,AC50,[9],0.793 µM (active)
same,outcome,CYP2C8 (gene 1558),inactive
same,outcome,CYP2C9 (gene 1559),inactive
same,AC50,CYP2E1 (gene 1571),21.6 µM (active)
same,AC50,CYP4A11 (gene 1579),6.67 µM (active)
same,outcome,[10],inactive
same,outcome,[12],inactive
same,outcome,[11],inactive
O=C(OCCCCCCOC(=O)c1ccccc1)c1ccccc1,outcome,[1],inactive
same,outcome,BCL2L11 (gene 10018),inactive
same,outcome,[2],inactive
same,outcome,[3],inactive
same,outcome,[4],inactive
same,outcome,Caspase-3 (Homo sapiens),inactive
same,outcome,[5],inactive
same,AC50,[6],12.5 µM (active)
same,outcome,[7],inactive
same,outcome,[8],inactive
same,outcome,[9],inactive
same,outcome,CYP2C8 (gene 1558),inactive
same,outcome,CYP2C9 (gene 1559),inactive
same,outcome,CYP2E1 (gene 1571),inactive
same,outcome,CYP4A11 (gene 1579),inactive
same,outcome,[13],inactive
same,outcome,[10],inactive
same,outcome,[11],inactive
